The source made the active and inactive calls. Rule for the calls, unless noted: active = hit-call score of the fitted dose curve at least 0.9, where 1 is the maximum; inconclusive = response in the unintended direction; inactive = score below 0.9.
Experiment: CEETOX_H295R_MTT_cell_viability: Viability Assessment in the CeeTox HT-H295R MTT Assay (AID 2283718; active = hit-call score of the fitted dose curve at least 0.9, where 1 is the maximum; inactive = score below 0.9;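 for AC50: curve fitted both ways so AC50 may mark viability loss or gain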)
Summary of the method: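 MTT reduction (0.5 mg/ml, 4 h at 37 C; absorbance at 570 and 650 nm) gave viability as background-corrected percent change versus controls. H295R cells had 48 h forskolin (10 uM) prestimulation, then 48 h chemical exposure at 0.1% DMSO.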

SMILES | outcome | AC50
Cc1ccc(N=C=O)cc1N=C=O | inactive | 
[As]#[In] | inactive | 
Nc1ccc(Cc2ccc(N)cc2)cc1 |  | 2.04 µM (active)
c1ccc2c(c1)-c1cccc3cccc-2c13 | inactive | 
C=CCc1ccc2c(c1)OCO2 | inactive | 
CC(C)(O)c1cnn2c(-c3ccc(F)c(-c4c(F)cccc4C#N)c3)cnc2n1 | inactive | 

Experiment: Tanguay_ZF_120hpf_ActivityScore_legacy: (Legacy) Oregon State University Tanguay Lab 120 Hour Post-fertilization zebrafish Assay Score for Activity (AID 2283742)
Summary of the method: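 Binary scoring of mortality and morphology by brightfield at 24 and 120 hpf, summarised into one activity score from 18 components relative to DMSO. Wild-type Tropical 5D zebrafish, chorion removed at 4 hpf, static exposure 6–120 hpf, 28 °C.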

SMILES | outcome
Cc1ccc(N=C=O)cc1N=C=O | inactive
CCCCC(CC)COC(=O)c1ccc(C(=O)OCC(CC)CCCC)c(C(=O)OCC(CC)CCCC)c1 (configuration not stated) | inactive
c1ccc(C2CO2)cc1 (configuration not stated) | inactive
CN(C)c1ccccc1 | inactive
CCCCCCCCOC(=O)c1ccc(C(=O)OCCCCCCCC)c(C(=O)OCCCCCCCC)c1 | inactive
Nc1ccc([N+](=O)[O-])cc1 | inactive
ClCCOCCCl | inactive
CN(C)[C@@H]1C(=O)C(C(N)=O)=C(O)[C@@]2(O)C(=O)C3=C(O)c4c(O)cccc4[C@@](C)(O)[C@H]3C[C@@H]12 | inactive
[As]#[In] | inactive
CCCSC(=O)N(CCC)CCC | inactive
CCN(CC)CCO | inactive
CC(C)(C)OOC(C)(C)CCC(C)(C)OOC(C)(C)C | inactive
Nc1ccc(Cc2ccc(N)cc2)cc1 | inactive
Oc1ccccc1Cl | inactive
Cc1ccc([N+](=O)[O-])cc1 | inactive
Clc1ccccc1Cl | inactive
O=[N+]([O-])C(Br)(CO)CO | inactive
c1ccc(NNc2ccccc2)cc1 | inactive
O=C(Oc1ccc(Br)cc1)N1CCN2CCC1CC2 | inactive
c1ccc2c(c1)-c1cccc3cccc-2c13 | inactive
c1ccc2c(c1)oc1ccccc12 | inactive
